According to PubChem BioAssay AID1159580 (chemical genetic matrix, 2015):
Among all 5,500 compounds or so, about 2,000 (36%) were called active. About 18% were inconclusive and are not listed. Rule as the data show it: active = normalized growth mostly below about 0.91 (no sharp cut-off); inconclusive = no clear call, values can overlap the other calls; inactive = mostly above about 0.92. Some of the results follow.

Test: chemical genetic growth profiling, strain panel (AID 1159580);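 also: tested at 20 µM; growth read once vehicle control cultures reached saturation at 30 °C; 1 = growth at the plate median or of vehicle wells; lower values mean less growth of the strain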
Conditions: S. cerevisiae deletion strains, growth OD

Measured: normalized growth

C#CCN[C@H](C)Cc1ccccc1
inactive: locus YAL040C, strain CLN3, hits give low values 1 | locus YCL061C, strain MRC1 (second series), hits give low values 0.992 | locus YDR150W, strain NUM1, hits give low values 0.997 | locus YDR363W, strain ESC2, hits give low values 1.01 | locus YER002W, strain NOP16, hits give low values 0.996 | locus YGR078C, strain PAC10, hits give low values 0.987 | locus YJR075W, strain HOC1, hits give low values 0.994 | locus YNL128W, strain TEP1, hits give low values 0.998 | locus YNL153C, strain GIM3, hits give low values 1 | locus YNL175C, strain NOP13, hits give low values 0.997 | locus YNL197C, strain WHI3, hits give low values 0.982 | locus YNL224C, strain SQS1, hits give low values 0.995 | locus YNL322C, strain KRE1, hits give low values 0.998 | locus YOR083W, strain WHI5 (second series), hits give low values 1.03 | locus YPL241C, strain CIN2, hits give low values 0.999
